Consider five molecules from PubChem BioAssay.

Experiment [1] in a line: small molecules captured by biotinylated probe aFSTL3 – biochemical, small-molecule microarray, fluorescence 635/667, stem cell growth factor project, primary screen (AID 1064).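 Note: measures binding of the biotinylated anti-FSTL3 antibody to printed compounds.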 Conditions: higher = more signal.
Experiment [2] is described as follows: binders from COS7 lysate, DM2A8 probe, primary screen, torsin A project, cell lysate, small-molecule microarray, fluorescence 635/667 (AID 1065). As to conditions: higher = more signal, COS7 lysate expressing mutant human TOR1A.
Experiment [3] in a line: small molecules captured by biotinylated probe aFGF2 – biochemical, small-molecule microarray, fluorescence 635/667, stem cell growth factor project, primary screen (AID 1067).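 Note: measures binding of biotinylated aFGF2 protein to printed compounds on slides; z-score merges feature fluorescence and signal-to-noise across triplicate slides.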 As to conditions: higher = more signal.
Experiment [4] is described as follows: small molecules captured by biotinylated probe aFGF10 – biochemical, small-molecule microarray, fluorescence 635/667, stem cell growth factor project, primary screen (AID 1071).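 Note: score merges 667 nm spot intensity and signal to noise from triplicate slides.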 Conditions: higher = more signal.
Experiment [5] has as its target Neurogenic locus notch homolog protein 2 (Homo sapiens) (UniProt Q04721). The experiment in a line: small molecules binding Notch2 protein – biochemical, small-molecule microarray, 635 nm fluorescence, stem cell growth factors, primary screen (AID 1073). Conditions: higher = more signal.
Experiment [6] addresses Pro-neuregulin-1, membrane-bound isoform (Homo sapiens) (UniProt Q02297). Description: small molecules binding neuregulin-1 protein – biochemical, small-molecule microarray, fluorescence 635/667, psychiatric disease protein project, primary screen (AID 1075).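 Note: score combines 667 nm spot fluorescence with signal to noise.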 As to conditions: NRG1 binding, 635 nm fluorescence, higher = more signal.
In experiment [7] the test system is Neuregulin-1 EGF-like domain. Description: small molecules binding NRG1 EGF domain – biochemical, small-molecule microarray, 635 nm fluorescence, primary screen (AID 1081).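 Note: binding of the protein to compounds printed on small-molecule microarray slides.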 Conditions: higher = more signal.
Experiment [8] is described as follows: FRG1 expression reporter modulators in myotubes – cell-based, C2C12 myotubes, firefly/Renilla luciferase, luminescence, FRG1 inhibition for FSHD, primary screen (AID 1084). As to conditions: FRG1 promoter luciferase, higher = more signal, called active from +8 up or from −8 down.
Experiment [9] in a line: small molecules captured by biotinylated probe aFST – biochemical, small-molecule microarray, fluorescence 635/667, stem cell growth factor project, primary screen (AID 1086).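 Note: score merges 667 nm fluorescence with signal-to-noise of each printed compound spot.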 Conditions: higher = more signal.
Experiment [10] can be described thus: binders of probe aHhip on microarray, primary screen, stem cell growth factor project, biochemical, small-molecule microarray, fluorescence 635/667 (AID 1087).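 Note: score merges spot fluorescence at 667nm with spot signal to noise ratio.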 As to conditions: higher = more signal.
Experiment [11] concerns PRMT1 (protein arginine N-methyltransferase 1). The experiment in a line: small molecules binding arginine methyltransferase PRMT1 – biochemical, small-molecule microarray, 635 nm fluorescence, primary screen (AID 1088).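 Note: binding of Prmt1 protein to compounds spotted on small-molecule microarray slides.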 As to conditions: higher = more signal.
Experiment [12] is described as follows: growth effects on S. cerevisiae YJM789 – YJM789 clinical isolate, OD600, 24 h, basal, primary screen (AID 1089).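 Note: growth of clinical yeast isolate S. cerevisiae YJM 789 seeded 1000 cells per well; test concentration not given here.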 Conditions: higher = more signal, called active from +8 up or from −8 down.
A short description of experiment [13]: S. pombe growth modifiers, basal conditions – strain 972, OD600, 24 h, no modulator, primary screen (AID 1090).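 Note: basal condition with compound alone and no growth modifier present; test concentration not given here.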 Conditions: S. pombe 972 growth, higher = more signal, called active from +8 up or from −8 down.
Experiment [14] in a line: budding yeast growth modifiers under rapamycin – strain BY4716, OD600, 96 h, primary screen (AID 1091). Note: test concentration not given here. As to conditions: S. cerevisiae BY4716 + rapamycin, higher = more signal, called active from +8 up or from −8 down.
Experiment [15] concerns the target Torsin-1A-interacting protein 2 (Homo sapiens) (UniProt Q8NFQ8). Description: small molecules binding lysate-expressed LULL1 – cell lysate, human LULL1 lysate, 635/667 nm fluorescence, primary screen (AID 1092).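 Note: score merges per-feature 667 nm fluorescence with signal-to-noise.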 Conditions: small-molecule microarray, hLULL1 lysate binding, 635 nm fluorescence; higher = more signal.
Experiment [16] can be described thus: optical density change of DRC41 E. coli – strain DRC41, OD650, 24 h, E. coli filamentation project, primary screen (AID 1093).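 Note: MC1000 strain lacking acrAB efflux and sulA so SOS filamentation is blocked; test concentration not given here.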 Conditions: E. coli DRC41 growth, higher = more signal, called active from +8 up or from −8 down.
Experiment [17] in a line: probe aLefty2 binding to arrayed compounds – biochemical, biotinylated probe, 635/667 nm fluorescence, primary screen (AID 1094).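 Note: score merges spot fluorescence near 667 nm with spot signal-to-noise ratio.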 Conditions: small-molecule microarray, higher = more signal.
Experiment [18] relates to Noggin (protein binding on small-molecule microarray). The experiment in a line: small molecules binding Noggin protein – biochemical, 635/667 nm fluorescence, primary screen (AID 1095).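 Note: score merges 667 nm feature fluorescence with signal to noise over triplicate slides.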 As to conditions: 635 nm fluorescence, higher = more signal.
Experiment [19] concerns the target Neurogenic locus notch homolog protein 3 (Homo sapiens) (UniProt Q9UM47). Description: small molecules binding NOTCH3 protein – biochemical, 635/667 nm fluorescence, primary screen (AID 1096). As to conditions: small-molecule microarray, 635 nm fluorescence, higher = more signal.
Experiment [20] can be described thus: probe aEGFR binding to arrayed compounds – biochemical, biotinylated probe, 635/667 nm fluorescence, primary screen (AID 1097).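 Note: probe is a biotinylated anti-EGFR antibody binding compounds printed on slides; score combines fluorescence near 667 nm and signal to noise of each spot.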 Conditions: small-molecule microarray, higher = more signal.

Activity calls are given as the source filed them.

Pro-neuregulin-1, membrane-bound isoform (Homo sapiens), sequence (Q02297 whole entry, looked up, the tested form may be a part, canonical isoform): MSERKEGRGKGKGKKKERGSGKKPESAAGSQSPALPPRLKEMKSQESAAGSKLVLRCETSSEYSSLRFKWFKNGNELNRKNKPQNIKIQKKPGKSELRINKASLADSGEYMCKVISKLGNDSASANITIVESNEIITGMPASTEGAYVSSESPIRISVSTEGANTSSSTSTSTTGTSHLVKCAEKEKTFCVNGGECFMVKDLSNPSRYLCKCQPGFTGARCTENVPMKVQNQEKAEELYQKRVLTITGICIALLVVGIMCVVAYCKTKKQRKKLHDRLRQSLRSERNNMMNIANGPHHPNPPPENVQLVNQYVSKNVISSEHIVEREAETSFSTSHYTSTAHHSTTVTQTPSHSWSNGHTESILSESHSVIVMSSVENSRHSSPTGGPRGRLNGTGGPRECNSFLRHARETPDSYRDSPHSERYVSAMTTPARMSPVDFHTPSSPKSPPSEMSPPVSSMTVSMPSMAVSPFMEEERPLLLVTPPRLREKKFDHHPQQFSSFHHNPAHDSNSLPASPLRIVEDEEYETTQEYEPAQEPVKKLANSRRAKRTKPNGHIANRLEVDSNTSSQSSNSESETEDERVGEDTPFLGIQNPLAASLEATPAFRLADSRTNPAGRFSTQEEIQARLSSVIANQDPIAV
Neurogenic locus notch homolog protein 2 (Homo sapiens), sequence (Q04721 whole entry, looked up, canonical isoform): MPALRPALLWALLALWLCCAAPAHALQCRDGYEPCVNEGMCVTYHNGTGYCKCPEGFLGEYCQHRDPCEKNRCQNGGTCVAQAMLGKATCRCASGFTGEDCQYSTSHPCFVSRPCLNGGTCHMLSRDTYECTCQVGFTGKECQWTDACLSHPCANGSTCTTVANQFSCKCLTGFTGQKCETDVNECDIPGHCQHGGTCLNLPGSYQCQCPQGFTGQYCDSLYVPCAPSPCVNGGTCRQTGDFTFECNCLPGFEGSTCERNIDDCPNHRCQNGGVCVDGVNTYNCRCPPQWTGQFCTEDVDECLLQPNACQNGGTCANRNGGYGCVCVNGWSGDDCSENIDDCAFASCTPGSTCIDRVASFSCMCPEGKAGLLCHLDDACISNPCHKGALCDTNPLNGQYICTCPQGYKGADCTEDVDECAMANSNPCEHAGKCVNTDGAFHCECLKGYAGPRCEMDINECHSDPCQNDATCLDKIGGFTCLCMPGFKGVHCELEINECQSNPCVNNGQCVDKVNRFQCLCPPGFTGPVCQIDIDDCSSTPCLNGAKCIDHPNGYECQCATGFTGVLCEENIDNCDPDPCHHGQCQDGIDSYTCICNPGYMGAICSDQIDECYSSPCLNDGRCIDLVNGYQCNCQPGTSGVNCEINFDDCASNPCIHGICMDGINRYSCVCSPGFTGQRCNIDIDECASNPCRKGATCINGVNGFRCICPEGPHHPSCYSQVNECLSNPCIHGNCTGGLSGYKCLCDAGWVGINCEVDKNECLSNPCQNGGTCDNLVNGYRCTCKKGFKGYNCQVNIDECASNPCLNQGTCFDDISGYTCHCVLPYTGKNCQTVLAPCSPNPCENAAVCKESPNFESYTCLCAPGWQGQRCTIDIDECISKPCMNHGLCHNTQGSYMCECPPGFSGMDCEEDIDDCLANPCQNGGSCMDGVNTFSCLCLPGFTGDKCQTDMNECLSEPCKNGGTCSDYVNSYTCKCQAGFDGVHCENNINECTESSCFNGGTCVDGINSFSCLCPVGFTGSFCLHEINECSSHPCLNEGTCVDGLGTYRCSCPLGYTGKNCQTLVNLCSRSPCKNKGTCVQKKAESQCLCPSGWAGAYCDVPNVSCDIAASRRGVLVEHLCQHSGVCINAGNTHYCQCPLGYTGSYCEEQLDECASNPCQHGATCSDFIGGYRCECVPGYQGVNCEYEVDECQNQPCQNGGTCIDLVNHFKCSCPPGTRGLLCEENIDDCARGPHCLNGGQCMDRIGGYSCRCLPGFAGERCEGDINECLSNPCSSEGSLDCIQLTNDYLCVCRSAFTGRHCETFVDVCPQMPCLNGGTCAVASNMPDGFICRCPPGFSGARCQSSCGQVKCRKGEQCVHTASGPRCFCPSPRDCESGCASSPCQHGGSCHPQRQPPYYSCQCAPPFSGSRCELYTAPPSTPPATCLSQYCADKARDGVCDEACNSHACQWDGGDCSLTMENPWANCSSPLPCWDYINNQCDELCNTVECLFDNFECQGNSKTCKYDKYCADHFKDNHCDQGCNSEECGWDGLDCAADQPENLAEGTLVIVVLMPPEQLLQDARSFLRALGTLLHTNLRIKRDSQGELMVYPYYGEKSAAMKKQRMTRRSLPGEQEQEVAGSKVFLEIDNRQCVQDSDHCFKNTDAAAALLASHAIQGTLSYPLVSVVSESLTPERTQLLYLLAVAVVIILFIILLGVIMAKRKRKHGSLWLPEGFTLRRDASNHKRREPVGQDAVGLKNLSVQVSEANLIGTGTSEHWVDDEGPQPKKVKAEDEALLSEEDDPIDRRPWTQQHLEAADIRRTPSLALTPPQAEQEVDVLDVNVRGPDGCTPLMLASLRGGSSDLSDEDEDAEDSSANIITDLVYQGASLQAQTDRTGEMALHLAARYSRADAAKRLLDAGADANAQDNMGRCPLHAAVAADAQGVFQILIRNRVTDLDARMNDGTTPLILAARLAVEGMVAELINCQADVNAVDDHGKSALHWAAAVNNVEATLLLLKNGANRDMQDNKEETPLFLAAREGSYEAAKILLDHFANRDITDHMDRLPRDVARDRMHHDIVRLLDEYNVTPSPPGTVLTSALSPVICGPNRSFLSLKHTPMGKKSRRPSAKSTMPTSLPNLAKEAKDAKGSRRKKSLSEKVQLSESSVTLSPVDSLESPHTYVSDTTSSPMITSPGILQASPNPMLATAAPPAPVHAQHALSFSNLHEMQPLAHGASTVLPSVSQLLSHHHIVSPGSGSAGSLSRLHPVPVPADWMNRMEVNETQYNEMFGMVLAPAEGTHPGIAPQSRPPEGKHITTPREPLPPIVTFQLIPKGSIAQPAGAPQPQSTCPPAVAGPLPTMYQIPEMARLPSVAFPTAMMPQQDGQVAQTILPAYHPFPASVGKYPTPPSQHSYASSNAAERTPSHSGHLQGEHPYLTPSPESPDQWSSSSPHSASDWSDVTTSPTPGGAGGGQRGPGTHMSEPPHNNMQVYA
Torsin-1A-interacting protein 2 (Homo sapiens), sequence (Q8NFQ8 whole entry, looked up): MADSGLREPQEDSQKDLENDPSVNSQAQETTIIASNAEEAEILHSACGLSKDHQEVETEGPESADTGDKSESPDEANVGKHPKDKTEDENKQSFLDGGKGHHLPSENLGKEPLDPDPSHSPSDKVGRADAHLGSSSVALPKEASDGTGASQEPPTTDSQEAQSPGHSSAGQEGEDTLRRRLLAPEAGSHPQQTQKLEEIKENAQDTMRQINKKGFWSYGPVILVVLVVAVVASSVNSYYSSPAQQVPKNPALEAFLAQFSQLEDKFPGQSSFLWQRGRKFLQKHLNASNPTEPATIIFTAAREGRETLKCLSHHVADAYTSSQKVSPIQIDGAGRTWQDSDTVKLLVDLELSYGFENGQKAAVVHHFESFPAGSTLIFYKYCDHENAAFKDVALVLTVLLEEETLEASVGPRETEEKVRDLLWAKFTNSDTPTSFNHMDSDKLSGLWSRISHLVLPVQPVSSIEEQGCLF

`O=c1cccc(CCc2ccccc2)o1`: the composite z-score was -0.587 in [1]; -0.322 in experiment [2]; -0.0909 in experiment [3]; 0.0466 in [4]; -0.321 in [5]; 0.93 in experiment [6]. Also, the composite z-score in experiment [7] is 1.16; in experiment [9] it was -0.104; in experiment [10], 0.0251; in experiment [11], 1.08; in [15], 1.8; in experiment [17], -0.117. The composite z-score in experiment [18] was 0.491; in experiment [19] it was 0.621; in [20] it was -0.171. In addition, the z-score was 1.17 (inactive) in experiment [8]; -0.951 (inactive) in [12]; -2.06 (inactive) in experiment [13]; 0.102 (inactive) in [14]; -0.97 (inactive) in experiment [16].
Turning to `Cc1cc(C)c(C(O)C2C=CC3C(=O)N(C)C(=O)C3N2Nc2ccccc2)c(C)c1` (stereo not given), the composite z-score was 1.19 in [1]; 0.732 in experiment [2]; 0.462 in experiment [3]; 0.93 in experiment [4]; 1.64 in experiment [5]; 1.26 in experiment [6]. Further, the composite z-score was 1.27 in experiment [7]; 2.01 in experiment [9]; 0.872 in experiment [10]; 0.378 in [11]; 2.41 in experiment [15]; 1.24 in [17]. The composite z-score in experiment [18] came to 0.0355; in [19] it was 0.533; in experiment [20] it was 0.907. In addition, the z-score was 0.016 (inactive) in experiment [8]; -0.304 (inactive) in [12]; 0.569 (inactive) in experiment [13]; -0.448 (inactive) in [14]; -1.32 (inactive) in [16].
Consider `Cc1ccc(S[C@]2(C(=O)NCc3ccccc3)CC(=O)N(Cc3ccccc3)[C@@H]2c2ccc(CO)cc2)cc1`, for which the composite z-score in experiment [1] is 0.264; in [2], -0.443; in experiment [3], -0.0165; in experiment [4], 0.793; in experiment [5], -0.338; in [6], 1.33. Besides, the composite z-score in [7] is 1.09; in [9], -0.0886; in experiment [10], -0.169; in [11], 1.55; in experiment [15], 3.04; in [17], -0.001. Moreover, the composite z-score in experiment [18] was -0.9; in experiment [19], -0.91; in experiment [20] it was -0.272. In addition, the z-score in [8] was -2.33 (inactive); in experiment [12], -0.349 (inactive); in experiment [13], -0.288 (inactive); in experiment [14], -0.0702 (inactive); in [16], -0.927 (inactive).
For `CCCCC=C[C@@H](NC(=O)c1cccs1)c1ccccc1`, the composite z-score in experiment [1] turned out to be 0.144; in experiment [2], 0.583; in experiment [3], 0.121; in [4], 0.308; in experiment [5], 1.1; in [6] it was 0.736. The composite z-score was 0.858 in experiment [7]; 0.409 in [9]; 0.913 in experiment [10]; -0.0502 in experiment [11]; 2.01 in [15]; 0.0812 in experiment [17]. Besides, the composite z-score was -0.222 in experiment [18], 0.955 in [19] and -0.0746 in experiment [20]. Further, the z-score was -3.42 (inactive) in [8]; 0.464 (inactive) in experiment [12]; 0.845 (inactive) in [13]; 1.72 (inactive) in experiment [14]; -0.312 (inactive) in experiment [16].
For `COC(=O)C(CC#Cc1ccc2c(c1)[C@]1(C(=O)N2)[C@H](C(=O)NC[C@H](O)c2ccccc2)[C@H]2C(=O)O[C@H](c3ccccc3)[C@H](c3ccccc3)N2[C@@H]1c1ccc(OCCO)cc1)C(=O)OC`, the composite z-score came to 1.4 in [1]; 1.2 in experiment [2]; 0.225 in experiment [3]; 0.641 in experiment [4]; 1.37 in [5]; 1.41 in experiment [6]. In addition, the composite z-score in experiment [7] is 1.3; in experiment [9] it was 2.31; in experiment [10] it was -0.447; in [11], 1.54; in experiment [15] it was 3.62; in experiment [17], 0.14. In addition, the composite z-score in experiment [18] turned out to be 1.87; in experiment [19], 1.05; in experiment [20], 0.345. Also, the z-score in [8] was 1.9 (inactive); in experiment [12], 2.7 (inactive); in experiment [13], 1.16 (inactive); in [14] it was 3.93 (inactive); in experiment [16], -0.207 (inactive).
